The record followed here is ChEMBL document CHEMBL3988442, “University of Dundee, Small-Polar-MMV Screening Library” (2021).

Parameters in all cases: scale not given: direction of the effect not stated beside the values
Test [1] addresses Protein translocase subunit SecA (Escherichia coli (strain K12)) (UniProt P10408). Kind of test: Assay to Identify E. coli SecA ATPase Inhibitors. In kind it is functional. The note with it: 30 µM.
Test [2] has as its target T1, Ubiquitin-activating enzyme e1, putative (Leishmania donovani (strain BPK282A1)) (UniProt E9BSI1).
T1 sequence (whole entry): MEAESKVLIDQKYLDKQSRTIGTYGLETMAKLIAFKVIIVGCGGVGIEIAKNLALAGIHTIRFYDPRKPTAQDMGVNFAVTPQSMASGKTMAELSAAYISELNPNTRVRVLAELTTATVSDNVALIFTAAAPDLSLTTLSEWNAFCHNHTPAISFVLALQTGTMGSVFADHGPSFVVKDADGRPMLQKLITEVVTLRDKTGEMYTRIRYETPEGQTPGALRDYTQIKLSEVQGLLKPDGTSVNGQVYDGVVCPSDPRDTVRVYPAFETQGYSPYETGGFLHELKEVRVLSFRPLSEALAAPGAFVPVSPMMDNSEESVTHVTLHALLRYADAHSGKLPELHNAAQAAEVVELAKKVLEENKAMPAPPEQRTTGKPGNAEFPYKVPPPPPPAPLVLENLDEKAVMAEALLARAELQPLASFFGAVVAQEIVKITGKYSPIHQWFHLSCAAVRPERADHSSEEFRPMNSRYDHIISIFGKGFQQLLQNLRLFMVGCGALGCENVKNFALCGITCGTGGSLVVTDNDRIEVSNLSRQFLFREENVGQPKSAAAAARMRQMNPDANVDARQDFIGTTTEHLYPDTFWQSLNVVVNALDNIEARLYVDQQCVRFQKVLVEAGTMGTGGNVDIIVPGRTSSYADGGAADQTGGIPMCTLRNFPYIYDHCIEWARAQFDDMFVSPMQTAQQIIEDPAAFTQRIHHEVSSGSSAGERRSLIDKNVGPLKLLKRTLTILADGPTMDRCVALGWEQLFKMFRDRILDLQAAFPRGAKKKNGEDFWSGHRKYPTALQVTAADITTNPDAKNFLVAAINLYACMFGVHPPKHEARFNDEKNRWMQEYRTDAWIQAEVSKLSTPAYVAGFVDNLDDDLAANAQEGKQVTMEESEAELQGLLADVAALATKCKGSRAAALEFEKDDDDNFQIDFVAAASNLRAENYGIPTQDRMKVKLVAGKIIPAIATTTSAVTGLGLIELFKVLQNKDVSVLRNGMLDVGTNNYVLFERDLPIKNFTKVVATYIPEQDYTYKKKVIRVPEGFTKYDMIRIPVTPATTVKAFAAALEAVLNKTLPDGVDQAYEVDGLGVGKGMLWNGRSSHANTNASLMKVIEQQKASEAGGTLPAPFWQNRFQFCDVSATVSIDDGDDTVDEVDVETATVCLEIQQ
The experiment in a line: Leishmania donovani Ubiquitin Activating Enzyme (LdE1). In kind it is functional. The note with it: 30 µM.

Test [3] deals with AMP-activated protein kinase, AMPK (Homo sapiens) (UniProt P54646+O43741+P54619+Q9UGJ0+Q9Y478+Q13131+Q9UGI9). Kind of test: AMP-dependent Kinase enzyme assay. An in vitro enzyme assay that detects ADP turnover that is directly proportional to AMPK activity. This uses naive AMPK that is activated during the assay with MK-8722. The class given is functional. The note with it: 30 µM.

Test [4] deals with Sialic acid-binding Ig-like lectin 9 (Homo sapiens) (UniProt Q9Y336). Kind of test: Hs-Siglec9 ALPHAscreen SOP 20170721. The note with it: 10 µM.
Another test has as its system Trypanosoma cruzi. Kind of test: Trypanosoma cruzi phosphomannomutase and mannose-1-phosphate guanylyltransferase assay. The class given is functional. The note with it: 10 µM.
The target of test [5] is T2, Arginase-2, mitochondrial (Homo sapiens) (UniProt P78540).
T2 sequence (whole entry): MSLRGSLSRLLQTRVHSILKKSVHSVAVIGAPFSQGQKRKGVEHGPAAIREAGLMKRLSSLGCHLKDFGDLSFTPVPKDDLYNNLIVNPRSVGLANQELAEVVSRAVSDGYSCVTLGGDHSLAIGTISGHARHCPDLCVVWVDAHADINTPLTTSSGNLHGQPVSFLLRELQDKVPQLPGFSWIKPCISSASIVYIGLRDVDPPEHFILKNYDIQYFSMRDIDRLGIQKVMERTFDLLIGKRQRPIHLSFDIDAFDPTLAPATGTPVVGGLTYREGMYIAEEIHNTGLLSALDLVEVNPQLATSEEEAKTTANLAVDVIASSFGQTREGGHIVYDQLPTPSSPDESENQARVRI
Kind of test: in vitro enzyme assay to detect the production of urea directly proportional to the activity of Arginase II. Also: in the data most compounds retested in dose-response had high values. The class given is functional. The note with it: 33.3 µM.

Test [6] deals with T3, Proteasome subunit beta (Trypanosoma cruzi) (UniProt O96673).
T3 sequence (whole entry): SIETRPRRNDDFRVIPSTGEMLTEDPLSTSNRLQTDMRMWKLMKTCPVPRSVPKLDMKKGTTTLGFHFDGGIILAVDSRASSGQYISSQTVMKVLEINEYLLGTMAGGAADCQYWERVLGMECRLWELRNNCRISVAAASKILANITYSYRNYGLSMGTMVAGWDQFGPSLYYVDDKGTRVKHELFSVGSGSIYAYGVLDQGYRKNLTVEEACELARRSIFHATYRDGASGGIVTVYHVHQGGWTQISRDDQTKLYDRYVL
The experiment in a line: Trypanosoma cruzi proteasome chymotrypsin-like activity (TcProtChymo) assay. Also: in the data most compounds retested in dose-response had high values. The note with it: 9.37 µM. The class given is functional.

Another test is filed under the species Homo sapiens. The experiment in a line: To identify inhibition of the IFN signalling (Jak-Stat) pathway via expression of an eGFP reporter gene under the control of an IFN-stimulated response element (ISRE) containing MxA promoter. The note with it: 30 µM. The class given is functional.
The target in test [7] is T4, Tyrosyl-tRNA synthetase, putative (Trypanosoma cruzi (strain CL Brener)) (UniProt Q4DSP6).
T4 sequence (whole entry): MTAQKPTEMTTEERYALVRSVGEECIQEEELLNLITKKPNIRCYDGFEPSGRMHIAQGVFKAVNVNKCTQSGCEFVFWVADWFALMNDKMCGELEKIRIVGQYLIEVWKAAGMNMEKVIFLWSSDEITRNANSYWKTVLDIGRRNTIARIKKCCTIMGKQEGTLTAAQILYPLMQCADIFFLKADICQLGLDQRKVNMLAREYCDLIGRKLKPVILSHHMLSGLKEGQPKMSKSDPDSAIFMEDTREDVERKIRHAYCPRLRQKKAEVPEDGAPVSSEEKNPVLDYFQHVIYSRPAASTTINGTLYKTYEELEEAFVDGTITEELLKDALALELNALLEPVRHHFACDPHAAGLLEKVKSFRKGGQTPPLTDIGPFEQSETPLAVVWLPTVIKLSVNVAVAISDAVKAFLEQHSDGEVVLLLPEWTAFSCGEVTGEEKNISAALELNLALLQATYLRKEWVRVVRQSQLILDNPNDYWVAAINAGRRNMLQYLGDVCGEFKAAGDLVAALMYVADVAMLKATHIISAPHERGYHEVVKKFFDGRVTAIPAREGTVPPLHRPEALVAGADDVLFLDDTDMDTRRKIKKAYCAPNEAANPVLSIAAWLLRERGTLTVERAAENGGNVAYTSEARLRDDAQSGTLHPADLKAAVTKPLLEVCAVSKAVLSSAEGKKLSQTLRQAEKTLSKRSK
Kind of test: Trypanosoma cruzi tyrosyl tRNA synthetase (TcYRS) _High Tyrosine SOP. Also: in the data most compounds retested in dose-response had high values. The class given is functional. The note with it: 30 µM.

Test [8] addresses T4, Tyrosyl-tRNA synthetase, putative (Trypanosoma cruzi (strain CL Brener)). Kind of test: Trypanosoma cruzi tyrosyl tRNA synthetase (TcYRS) SOP. In kind it is functional. Conditions: 30 µM.
Test [9] deals with Chromo domain-containing protein 1 (Saccharomyces cerevisiae (strain ATCC 204508 / S288c) (Baker's yeast)) (UniProt P32657). Kind of test: ScCHD-1 Enzyme Inhibition Assay. Also: in the data most compounds retested in dose-response had high values. The class given is functional. Conditions: 30 µM.

For some of these results: Results with a measured potency or affinity are listed apart.

Protein translocase subunit SecA (Escherichia coli (strain K12)), sequence (P10408 whole entry): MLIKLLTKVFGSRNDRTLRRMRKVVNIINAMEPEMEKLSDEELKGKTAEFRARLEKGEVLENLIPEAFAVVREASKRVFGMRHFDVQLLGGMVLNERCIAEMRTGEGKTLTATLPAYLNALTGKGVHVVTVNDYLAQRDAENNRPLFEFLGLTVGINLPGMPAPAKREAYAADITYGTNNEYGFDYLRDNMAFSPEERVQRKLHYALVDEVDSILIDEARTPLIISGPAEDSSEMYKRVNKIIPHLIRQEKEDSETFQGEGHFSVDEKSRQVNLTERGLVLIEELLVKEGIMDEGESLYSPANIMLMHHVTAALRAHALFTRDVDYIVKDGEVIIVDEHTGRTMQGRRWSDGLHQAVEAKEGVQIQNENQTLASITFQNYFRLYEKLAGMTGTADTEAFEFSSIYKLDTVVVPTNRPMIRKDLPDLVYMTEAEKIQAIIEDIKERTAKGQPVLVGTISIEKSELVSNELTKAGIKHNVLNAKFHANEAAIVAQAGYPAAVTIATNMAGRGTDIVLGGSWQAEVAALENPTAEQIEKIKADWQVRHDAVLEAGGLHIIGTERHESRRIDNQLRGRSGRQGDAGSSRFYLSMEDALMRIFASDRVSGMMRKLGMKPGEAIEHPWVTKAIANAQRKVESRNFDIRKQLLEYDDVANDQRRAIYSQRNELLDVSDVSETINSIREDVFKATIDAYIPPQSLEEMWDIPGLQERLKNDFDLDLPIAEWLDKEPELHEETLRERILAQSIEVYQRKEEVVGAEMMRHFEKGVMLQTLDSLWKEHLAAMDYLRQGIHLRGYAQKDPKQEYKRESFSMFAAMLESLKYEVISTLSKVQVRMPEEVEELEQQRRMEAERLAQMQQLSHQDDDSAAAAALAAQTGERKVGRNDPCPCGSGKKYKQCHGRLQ
Sialic acid-binding Ig-like lectin 9 (Homo sapiens), sequence (Q9Y336 whole entry): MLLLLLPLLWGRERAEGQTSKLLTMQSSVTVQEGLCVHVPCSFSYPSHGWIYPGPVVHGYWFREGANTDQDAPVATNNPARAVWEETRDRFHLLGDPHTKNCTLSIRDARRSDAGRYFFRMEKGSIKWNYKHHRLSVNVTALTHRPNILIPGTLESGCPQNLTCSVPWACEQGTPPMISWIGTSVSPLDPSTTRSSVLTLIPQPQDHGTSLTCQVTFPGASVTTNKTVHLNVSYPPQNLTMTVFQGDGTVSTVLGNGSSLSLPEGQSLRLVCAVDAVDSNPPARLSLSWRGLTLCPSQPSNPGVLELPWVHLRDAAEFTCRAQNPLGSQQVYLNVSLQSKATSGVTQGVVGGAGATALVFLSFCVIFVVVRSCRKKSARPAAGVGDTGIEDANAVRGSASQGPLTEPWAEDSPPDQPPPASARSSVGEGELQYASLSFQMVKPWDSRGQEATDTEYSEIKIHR
Chromo domain-containing protein 1 (Saccharomyces cerevisiae (strain ATCC 204508 / S288c) (Baker's yeast)), sequence (P32657 whole entry, the tested form may be a part): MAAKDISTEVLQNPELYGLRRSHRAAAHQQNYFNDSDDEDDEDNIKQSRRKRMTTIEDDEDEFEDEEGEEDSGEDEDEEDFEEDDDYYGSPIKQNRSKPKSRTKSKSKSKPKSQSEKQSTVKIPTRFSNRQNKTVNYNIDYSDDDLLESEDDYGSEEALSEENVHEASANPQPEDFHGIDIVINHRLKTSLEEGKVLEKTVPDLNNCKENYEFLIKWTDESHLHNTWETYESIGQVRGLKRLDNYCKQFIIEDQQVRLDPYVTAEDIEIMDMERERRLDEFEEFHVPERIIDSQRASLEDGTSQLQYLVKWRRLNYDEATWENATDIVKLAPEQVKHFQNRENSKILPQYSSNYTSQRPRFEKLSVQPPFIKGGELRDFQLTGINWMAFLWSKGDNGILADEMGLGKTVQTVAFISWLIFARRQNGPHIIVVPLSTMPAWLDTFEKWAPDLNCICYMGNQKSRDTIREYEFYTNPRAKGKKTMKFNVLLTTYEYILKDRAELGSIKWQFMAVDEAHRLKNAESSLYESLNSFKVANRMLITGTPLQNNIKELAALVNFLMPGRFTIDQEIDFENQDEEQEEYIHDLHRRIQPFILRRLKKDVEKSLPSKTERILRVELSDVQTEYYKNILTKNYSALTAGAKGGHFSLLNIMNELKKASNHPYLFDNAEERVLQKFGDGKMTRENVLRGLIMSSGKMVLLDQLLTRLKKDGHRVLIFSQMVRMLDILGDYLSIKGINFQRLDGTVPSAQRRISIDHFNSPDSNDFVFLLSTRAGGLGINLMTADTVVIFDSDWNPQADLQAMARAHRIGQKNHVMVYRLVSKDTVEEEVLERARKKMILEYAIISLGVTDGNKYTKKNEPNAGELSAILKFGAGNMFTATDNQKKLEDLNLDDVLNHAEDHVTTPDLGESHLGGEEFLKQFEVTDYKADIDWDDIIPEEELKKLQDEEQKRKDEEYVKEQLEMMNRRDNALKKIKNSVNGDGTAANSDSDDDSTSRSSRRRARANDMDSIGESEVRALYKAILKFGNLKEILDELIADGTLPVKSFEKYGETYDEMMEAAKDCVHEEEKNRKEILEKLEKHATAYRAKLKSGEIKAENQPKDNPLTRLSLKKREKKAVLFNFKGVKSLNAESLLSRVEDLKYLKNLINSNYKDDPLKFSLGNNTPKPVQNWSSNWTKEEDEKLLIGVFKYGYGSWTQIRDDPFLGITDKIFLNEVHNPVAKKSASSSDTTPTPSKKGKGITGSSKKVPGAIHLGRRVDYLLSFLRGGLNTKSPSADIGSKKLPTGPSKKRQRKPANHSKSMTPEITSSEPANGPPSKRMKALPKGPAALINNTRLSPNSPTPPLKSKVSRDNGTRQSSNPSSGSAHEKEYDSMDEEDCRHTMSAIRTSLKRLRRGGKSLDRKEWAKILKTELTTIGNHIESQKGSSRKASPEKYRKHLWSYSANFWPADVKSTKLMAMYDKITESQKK

Turning to `CCN1CCN(C(=O)c2ccn(C)c(=O)c2)CC1`, the Percent Effect is -1.02% in [1]; 6.33% in [2]; 3.55% in test [3]; -4.57% in [4]; -4.62% in the test with Trypanosoma cruzi; -1.07% in [5]. Moreover, the Percent Effect was 11.8% in [6]; 21.1% in the test filed under Homo sapiens; 4.17% in [7]; -5.06% in test [8]; -16.7% in test [9].
Turning to `CCc1[nH]ncc1C(=O)N1CCCN(Cc2cnn(C)c2)CC1`, the Percent Effect in [1] was 0.347%; in [2], 15.6%; in [3] it was 6.03%; in [4], -6.37%; in the test with Trypanosoma cruzi, -0.0979%; in test [5], 5.68%. For the same molecule, the Percent Effect in test [6] was 8%; in the test listed under Homo sapiens, 21.9%; in [7], 5.71%; in test [8], 18.8%; in test [9], -17.9%.
As for `CNS(=O)(=O)c1cccc(CNC(=O)c2c(C)nn(C)c2C)c1`, the Percent Effect in test [1] was -5.54%; in [2], 11.4%; in [3] it was -3.57%; in test [4], -3.8%; in the test with Trypanosoma cruzi it was -2.15%; in test [5], 1.07%. The Percent Effect was 9.78% in [6]; 30.5% in the test listed under Homo sapiens; -1.04% in [7]; 2.53% in test [8]; -12.7% in [9].
Take `CNC(=O)CS(=O)(=O)Cc1coc(-c2ccc(F)cc2)n1`: the Percent Effect is -2.82% in test [1]; 5.41% in test [2]; -2.17% in test [3]; 1.48% in test [4]; 3.67% in the test with Trypanosoma cruzi; 2.38% in [5]. The Percent Effect in [6] was 7.59%; in the test listed under Homo sapiens, -3.27%; in test [7] it was 5.82%; in test [8] it was 12.2%; in test [9], -1.98%.
`CCN1C[C@@H]2[C@@H](OC)CCN(S(=O)(=O)c3ccccc3)[C@@H]2C1`: the Percent Effect in test [1] was -1.54%; in test [2], 16%; in test [3], 3.6%; in test [4], -7.4%; with Trypanosoma cruzi it was -7.48%; in test [5], 0.233%. For the same molecule, the Percent Effect was 11.4% in test [6]; -3.22% in the test listed under Homo sapiens; 1.06% in [7]; 6.41% in [8]; -5.54% in [9].
`O=C(NCc1ccccn1)[C@@H]1COC[C@H]2CN(C3CCOCC3)C[C@H]21`: the Percent Effect is 4.15% in test [1]; 8.11% in [2]; 9.79% in [3]; -14% in [4]; -7.33% in the test with Trypanosoma cruzi; 4.78% in test [5]. Also, the Percent Effect was 12.7% in test [6]; 11.2% in the test listed under Homo sapiens; 5.41% in [7]; 10.3% in [8]; -2.43% in [9].
Take `O=C(c1cccc2cccnc12)N1CCCN(c2cccnn2)CC1`: the Percent Effect in [1] is -6.9%; in [2], 10.4%; in test [3], -4.23%; in [4] it was 1.47%; in the test with Trypanosoma cruzi it was 6.37%; in test [5], 1.9%. In addition, the Percent Effect was 10.8% in test [6]; 0.652% in the test listed under Homo sapiens; 2.86% in [7]; 11.8% in test [8]; -27.3% in test [9].
`Cc1ccc(N2CCCC(N(C)Cc3cc(C)no3)C2)nn1` (stereo unspecified): the Percent Effect in test [1] is -0.747%; in test [2] it was 5.33%; in [3] it was -6.3%; in test [4] it was 43.3%; with Trypanosoma cruzi it was 5.55%; in test [5], 23.4%. The Percent Effect in test [6] was 19.9%; in the test filed under Homo sapiens, 0.899%; in test [7], 6.01%; in test [8], 11.1%; in test [9], -17.3%.
As to `CCOCCn1nc(C)cc1C(=O)N1CCN(C(C)C)C(CC)C1` (stereo unspecified), the Percent Effect in test [1] was -4.36%; in [2], 2.7%; in [3] it was -2.68%; in test [4] it was 4.47%; in the test with Trypanosoma cruzi, 6.56%; in [5] it was -1.43%. Also, the Percent Effect was 10.9% in test [6]; 10.2% in the test listed under Homo sapiens; 3.7% in [7]; 12.2% in test [8]; -1.83% in test [9].
Turning to `CNc1cc2c(nn1)CCN(C(=O)c1cc(F)cc(F)c1)C2`, the Percent Effect in test [1] was -4.7%; in [2], 10.4%; in test [3] it was 2.19%; in test [4] it was 3.45%; in the test on Trypanosoma cruzi, 2.84%; in [5], -3.16%. The Percent Effect is 6.06% in test [6]; 3.72% in the test listed under Homo sapiens; 6.67% in test [7]; 9.41% in [8]; -21.1% in test [9].
Turning to `Cc1cnn(CC2CN(CCc3ccncc3)CCO2)c1` (stereo unspecified), the Percent Effect in [1] was -4.16%; in [2], 5.48%; in test [3] it was 0.214%; in [4], -1.34%; in the test with Trypanosoma cruzi, -0.783%; in test [5], 3.18%. The Percent Effect is 4.08% in test [6]; -14.5% in the test filed under Homo sapiens; 3.23% in [7]; 5% in test [8]; -0.563% in test [9].
